# eIF4H inh = inhibitors of RNA binding by human eIF4H | Q15056 | eIF4H fluorescence polarization binding assay | inhibition, % at 35 µM | actives 0.94% (n = 290,000);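 also: calls also rest on retests at 20 µM and on dose response follow-up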
# EBV gp42 inh = blocks Epstein-Barr virus glycoprotein 42 binding; Q1HVG2; Fluorescence polarization binding assay, mP read-out; inhibition, % (tested at 21.74 µM); actives 0.42% (n = 220,000); AID 1085; in the data active = inhibition above about 50%
# Target sequence (Q1HVG2 whole entry, looked up): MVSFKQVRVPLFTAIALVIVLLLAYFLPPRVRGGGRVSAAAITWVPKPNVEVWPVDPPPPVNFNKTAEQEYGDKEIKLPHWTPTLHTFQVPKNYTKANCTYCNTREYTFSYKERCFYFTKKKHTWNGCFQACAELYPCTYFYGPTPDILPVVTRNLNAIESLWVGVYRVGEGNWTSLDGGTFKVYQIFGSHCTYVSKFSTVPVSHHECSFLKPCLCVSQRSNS
# MEX-5 binding = C. elegans MEX-5 TCR-2 RNA binding activity; actives 0.38% (n = 300,000); MEX-5/FITC-TCR2 RNA binding, fluorescence polarization; stronger effect = lower value; Q9XUB2; activity score (negative = inhibition of binding), % at 10 µM;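 active = inhibition past about -25% in most replicates, and total fluorescence under double the plate's negative control median, limit read from the data; inconclusive = replicates evenly split on the limit, or fluorescence at least double controls; inactive = too little inhibition in most replicates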;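 also: 0% = DMSO and -100% = 5 µM competing unlabeled TCR2 RNA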
# PABP polyA inh = blocks human PABP binding to poly(A) RNA. P11940. fluorescence polarization. calls only at 35 µM. actives 1% (n = 290,000). AID 2014;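 also: calls also rest on retests at 20 µM and on dose response follow-up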
# PABP1 MLLE inh = inhibitors of microRNA-mediated deadenylation, human PABP1 MLLE binding | GST-MLLE / FITC-PAM2 fluorescence polarization | actives 0.36% (n = 360,000) | inhibition, % at 20 µM; in the data active = inhibition above about 35%, passing the limit was not always enough;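 also: plate controls were DMSO wells with GST-MLLE for no effect and wells lacking GST-MLLE protein for full effect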
# The depositor's hits bear a star; i = inactive; ? = inconclusive; . = not tested or not shown; + = active, no number. Shown are actives, neighbours in structure and some others; about 1.8% of the full set was active somewhere. Unless noted, no rule for the calls is given here.
SMILES,eIF4H inh,EBV gp42 inh,MEX-5 binding,PABP polyA inh,PABP1 MLLE inh
NS(=O)(=O)c1ccc(N=Nc2c[nH]c(=O)c(O)c2)cc1,54*,-9,-89*,+,102
CS(=O)(=O)Nc1cccc(-c2cc(NC=O)c3ncc(-c4ccc(F)c(Cl)c4)n3c2)c1,.,.,.,.,-21
O=C(O)c1ccc(CSc2n[nH]c(-c3ccco3)n2)cc1,77*,-10,0,+,23
O=C(Cn1sc2ccccc2c1=O)NC12CC3CC(CC(C3)C1)C2,2,-29,2,i,53*
O=C(NCCc1cccs1)Nc1ccc2nc([C@@H]3O[C@H](CO)[C@@H](O)[C@H]3O)[nH]c2c1,.,.,.,.,-3
COc1ccccc1NC(=O)c1cc2cc(Br)ccc2cc1O,80*,-6,0,i,-6
CC1CCN(c2nc3c(c(=O)[nH]c(=O)n3C)n2CC(C)CSc2nnnn2-c2ccccc2)CC1 (stereo not drawn),5,4,1,+,-8
C[C@H](CO)N1C[C@H](C)[C@@H](CN(C)Cc2ccc(Cl)c(Cl)c2)OCc2cnnn2CCCC1=O,.,.,.,.,1
CC(=O)Nc1cccc(-c2ccnc3c2CC(C(=O)Nc2ccc(Cl)cc2)O3)c1 (stereo not drawn),.,.,.,.,4
Cn1ccc2c(/C=C/c3ccc(F)cc3)cc3c(c21)C1CCC3O1 (stereo not drawn),.,.,.,.,-10
CN1CC=C2C(C#N)=C(N)C(C#N)(C#N)[C@H](c3cccs3)[C@H]2C1,?,36,-68*,i,122
O=C(CSc1nc2ccccc2s1)CSc1nc2ccccc2s1,18,-3,-1,i,0
CNc1cccc(-c2cc(OC)ccc2OC)n1,.,.,.,.,-9
CCOC(=O)c1c(NC(=O)c2ccccc2C(=O)O)sc2c1CCCC2,-10,.,3,i,5
CCOCCCn1c(=NC(=O)c2cccs2)c(C#N)cc2c(=O)n3cccc(C)c3nc21,55,54*,-37*,+,124
Oc1ccc(C2=CSC3=NCCN23)cc1O,4,.,-30*,i,15
O=C(COC(=O)c1ccccc1Br)NCCC1=CCCCC1,-5,-14,0,i,2
CCn1c(C)c(C(C)=O)c(N2CCN(c3cccc(Cl)c3)CC2)nc1=S,?,-1,-6,?,14
CN1CCc2cccc3c2[C@H]1Cc1ccc(O)c(O)c1-3,9,-1,-84*,i,32
O=C1CC(NC(=O)C(F)(F)F)=NN1c1ccccc1,+,-15,1,+,4
O=C(CSc1n[nH]c(-c2cc(Cl)ccc2Cl)n1)NCCN1C(=O)CSC1=O,4,-7,5,i,-9
Fc1cccc(Cc2c(-c3ccco3)nc3ccc(Br)cn23)c1,.,.,.,.,-21
COc1cc2c(cc1NC(=O)Nc1ccc(F)cc1)oc1ccccc12,92*,13,1,+,1
COc1cc(CN2C[C@@H](CO)O[C@@H](n3cnc4c(NCC(C)C)ncnc43)C2)cc(OC)c1OC,.,.,.,.,10
CSC1=NC=C(C#N)C2=NC(c3ccc(Cl)cc3)NN12 (stereo not drawn),.,.,.,.,-18
SMILES,eIF4H inh,EBV gp42 inh,MEX-5 binding,PABP polyA inh,PABP1 MLLE inh
CCC(C)n1c(=N)c(C#N)cc2c(=O)n3cc(C)ccc3nc21 (stereo not drawn),58*,-10,-34*,+,-5
CC1CCCN(c2nc3ccccc3nc2C(C#N)S(=O)(=O)c2ccccc2)C1 (stereo not drawn),?,147*,?,?,61
COCOCCn1cc(CN2CCS(=O)(=O)N(Cc3ccc(-c4ccc(OC)cc4)cc3)C(C(C)C)C2=O)nn1 (stereo not drawn),.,.,.,.,-6
COC(=O)c1nn(-c2ccc(OC)cc2)c(=O)cc1NN,+,-1,2,i,-11
COC1=CC(=NCl)C=CC1=NCl,.,.,.,.,41*
Cc1n[nH]c(C)c1N1C(=O)c2cccc3c(N4CCCCCC4)ccc(c23)C1=O,?,193*,-53*,?,i
COc1cc(/C=C/CNC[C@H]2O[C@@H](n3cc(C)c(=O)[nH]c3=O)C[C@@H]2O)ccc1O,.,.,.,.,-8
Nc1ccn(C2OC(CCl)C(O)C2O)c(=O)n1 (stereo not drawn),.,.,.,.,3
CCCCOc1nc2ccccc2nc1C(C#N)S(=O)(=O)c1ccccc1 (stereo not drawn),-6,-7,-1,i,0
Cc1cc(=O)n(CC(C)C)c(O)c1C#N,119*,-1,.,+,-1
C/C(Cl)=C\Cn1c(O)c(N=NC(N)=S)c2cc(Br)ccc21,13,1,-2,i,44*
CCCS(=O)(=O)NC(=O)C1(C)CCCN(C(=O)c2ccc3ccccc3n2)C1 (stereo not drawn),.,.,.,.,2
OC1(c2ccc(Br)cc2)CN(c2ccccc2)C2=[N+]1CCS2 (stereo not drawn),-6,-6,0,i,37*
CC1=CC(C)(C)[N+](C)(C)c2ccccc21,-8,-6,-2,+,-98
C[C@@H](NC(=O)/C(C#N)=C/c1ccc(O)c(O)c1)c1ccccc1,.,.,.,.,-26
Cc1cc2nc3c(=O)[nH]c(=O)[nH]c3nc2c([N+](=O)[O-])c1N,?,150*,.,i,191
C#Cc1ccc(NC(=O)C2(C)CCN2C(=O)Cc2ccc(C(C)C)cc2)cc1 (stereo not drawn),.,.,.,.,3
CCCCNC(=O)Oc1c(Br)cc2sc(=O)oc2c1Br,96*,-4,.,+,.
COc1cc(/C=c2\sc3nc(-c4ccncc4)nn3c2=O)ccc1OC(C)=O,-8,37,.,i,.
Oc1ccc(-c2cn3c(n2)SCC3)cc1,-1,-24,0,i,21
CC(=O)Nc1ccc(NC(=O)c2ccc(-c3ccc([N+](=O)[O-])cc3)o2)cc1,53*,.,1,i,1
O=S(=O)([N-]c1nc2ccccc2nc1-[n+]1ccccc1)c1ccccc1,6,-18,1,i,11
CCCCn1c(-c2csc3ccccc23)n[nH]c1=S,-10,-4,.,i,-36
Cc1cc2cc(CNC(=O)COc3ccccc3)ccc2n1C,9,-9,0,i,50*
CCOC(=O)/C(C#N)=C/c1cc2ccccc2nc1N1CCCCC1,?,60*,-39*,?,-27
SMILES,eIF4H inh,EBV gp42 inh,MEX-5 binding,PABP polyA inh,PABP1 MLLE inh
CN(C[C@H](Cc1ccccc1)N(CCN(CCc1ccccc1)N=O)N=O)N=O,-8,-4,0,+,-9
CCC(C)(C)NC(=O)C(c1cccn1C)N(C(=O)Cn1nnc2ccccc21)c1ccc(OC)cc1 (stereo not drawn),-2,-7,-29*,i,-2
COc1ccc(CC(=O)OCn2nnc3ccccc3c2=O)cc1OC,92*,-14,1,+,10
C#CCN1C(=O)S/C(=C\c2ccc(-c3ccc(C(=O)O)cc3C)o2)C1=O,76*,.,-4,+,4
COc1ccc(C2CC(c3cccs3)=Nc3ccccc3S2)cc1 (stereo not drawn),-5,-4,0,i,51*
CC(OC(=O)C1=COCCO1)C(=O)NC1CCCCC1 (stereo not drawn),.,.,.,.,-8

# Source: PubChem (several laboratories)
